From PubChem BioAssay AID686979 (National Center for Advancing Translational Sciences (NCATS), 2013)
Screen size: about 420,000 compounds; about 50,000 (12%) were called active. About 26% were inconclusive and are not listed. The sample holds actives, similar compounds and a random draw of the others, so the mix is not that of the screen. Unmarked numbers belong to inactive results. Calls come from the whole dose curve; as a rule, active = well fitted inhibition curve with a large enough effect; inconclusive = small, poorly fitted or top-dose-only effect; inactive = flat fitted curve, though single readings scatter.

Test: qHTS for Inhibitors of human tyrosyl-DNA phosphodiesterase 1 (TDP1): qHTS in cells in presence of CPT; note: nearly all actives have a fitted effect of over 55% in size
Details: chicken DT40 Tdp1-/-;hTDP1 cells + 20 nM CPT, ATP luminescence, 48 h; series mostly up to 46.2 µM; activity change, negative = growth inhibition: at the top concentration
How it was run: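 Chicken DT40 Tdp1-/- cells complemented with human TDP1, 400 cells/well, exposed to compounds plus 20 nM camptothecin for at least 48 h at 37 C; viability read as ATP content by CellTiter-Glo luminescence.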
% is set by controls: 0 for no effect and ±100 for the full control effect; potency is the fitted concentration of half-maximal effect.

Compound	activity change, negative = growth inhibition [%]	Potency
CNC(=O)c1ccc(NC(=O)c2cccc(C(F)(F)F)c2)cc1	11.5	–
Oc1ccc(Cl)cc1/C=N/c1nc2ccccc2[nH]1	-17.6	–
O=C(c1[nH]ncc1-c1ccc(Cl)cc1)C1CO1 (configuration not stated)	–	1.03 µM (active)
C/C(N)=C(/C#N)C(=O)COC(=O)C1CCN(C(=O)c2ccc(Cl)cc2)CC1	1.82	–
Cc1cc(NC(=O)CSC2=NS(=O)(=O)c3cc(Cl)ccc3N2)no1	18.3	–
Cc1cc([N+](=O)[O-])nn1Cc1ccc(F)cc1	0.664	–
COc1ccc(CCNc2ncnc3nc[nH]c23)cc1OC	–	18.4 µM (active)
CCN1CC(CN(C)Cc2nc(-c3ccc(Cl)cc3)no2)CC1=O (configuration not stated)	–	16.4 µM (active)
COc1cc(CCC(=O)Nc2ccncc2Cl)cc(OC)c1OC	-1.48	–
COc1ccc(C(=O)N2CCCC(C(=O)c3ccccc3OC)C2)cc1OC (configuration not stated)	3.42	–
CC(=O)Nc1cc(C(=O)O)ccc1S(=O)(=O)c1ccc(Cl)cc1	-14.8	–
COCCn1c(=O)c(-c2ccccc2)nc2cnc(N3CCOCC3)nc21	1.6	–
O=C(COC(=O)CCCN1C(=O)c2cccc3cccc(c23)C1=O)NC1CCS(=O)(=O)C1 (configuration not stated)	4.29	–
COc1ccccc1CC(NC(C)=O)C(=O)NC1CCN(C(=O)Nc2ccccc2Cl)CC1 (configuration not stated)	-0.748	–
CCOc1ncccc1C(=O)OCC(=O)N1c2ccccc2CC1C (configuration not stated)	-21.5	–
Cn1c(N2CCOCC2)c(C=O)c2ccccc21	-11.8	–
Cn1c(=O)oc2cc(S(=O)(=O)CCC(=O)NCCc3ccc(Cl)cc3)ccc21	-4.8	–
O=C(CSc1nc(Nc2ccccc2)nc(N2CCOCC2)n1)Nc1cc(Cl)ccc1O	–	25.9 µM (active)
Cc1cc(C(=O)CSc2nc(N)cc(=O)[nH]2)c(C)n1CCc1ccc(Cl)cc1	–	16.4 µM (active)
Cc1cccc(Cn2c(=O)n(CCC(=O)NCCc3ccc(Cl)cc3)c(=O)c3sccc32)c1	-3.17	–
O=[N+]([O-])c1cc(S(=O)(=O)CCCN2CCOCC2)ccc1F	–	20.6 µM (active)
Cc1ccc(CN2CCN(Cc3ccc4ncccc4c3)CC2CCO)cc1 (configuration not stated)	-7.54	–
COc1ccccc1/C=C/C=N/NC(=O)CN1CCN(Cc2ccccc2)CC1	0.994	–
O=S(=O)(NC1CC2CCC1C2)c1ccc(Cl)cc1 (configuration not stated)	-19.1	–
COc1ccc(CCn2c(=N)c(C(=O)NCc3ccco3)cc3c(=O)n4cccc(C)c4nc32)cc1	–	20.6 µM (active)

Compound	activity change, negative = growth inhibition [%]	Potency
COc1cccc(-c2nc(Nc3ccncc3)c3ccccc3n2)c1	–	8.2 µM (active)
CCOC(=O)C(C(=O)c1ccccc1)C(c1ccccc1)c1nccc2ccccc12 (configuration not stated)	–	20.6 µM (active)
CN(C(=O)CSc1nnc(-c2ccc(C(C)(C)C)cc2)n1C)C1CCS(=O)(=O)C1 (configuration not stated)	-26.7	–
Cc1ccc(S(=O)(=O)NCCC(=O)Nc2cccc(S(N)(=O)=O)c2)cc1C	-27.5	–
C/C(=N\NC(=O)c1cccnc1)c1ccc(-n2ccnc2)cc1	6.18	–
O=C(Oc1ccc(F)cc1)N1CCOCC1	-16.2	–
Cc1c(NC(=O)C(C)OC(=O)c2ccccc2O)c(=O)n(-c2ccccc2)n1C (configuration not stated)	-25	–
Fc1ccc(/C=N/Nc2nc(-c3cccnc3)nc3ccccc23)cc1	–	20.6 µM (active)
Cc1cc(C(=O)COC(=O)C2CC2)c(C)n1-c1ccc(F)cc1	-3.09	–
COc1cccc(NC(=O)CSc2nnc(C3CCCCC3)n2N)c1	-9.54	–
COc1ccccc1NC(=O)CSc1nnc(CNC(=O)c2ccccc2F)o1	12	–
CCOCCCNC(=O)C(NC(=O)CNC(=O)c1ccccc1)c1ccc(OC)cc1 (configuration not stated)	19.8	–
COc1ccc(NC(=S)NC2CCS(=O)(=O)C2)cc1 (configuration not stated)	1.76	–
CCc1ccc(CNC(=O)c2cc3cc4ccc(OC)cc4nc3o2)cc1	1.41	–
CCN(CC)S(=O)(=O)c1ccc(N2CCOCC2)c(NC(=O)c2ccc(=O)n(C)n2)c1	–	inactive
CCNC(=O)N1CCNC(=O)C1CC(=O)Nc1ccc(C(=O)OCC)cc1 (configuration not stated)	5.76	–
CC(=NNC(=S)N1CCCCCC1)c1ccccn1	–	0.0092 µM (active)
CCNc1nc(NCC)nc(N/N=C/c2ccc(O)c(OC)c2)n1	-23	–
CC(C)CN(C(=O)CN1CCN(S(=O)(=O)c2ccccc2)CC1)c1c(N)n(CC(C)C)c(=O)[nH]c1=O	3.61	–
Cn1nc(-c2ccccc2)c2cc([N+](=O)[O-])ccc21	-2.27	–
Cn1cc(CN2CCCC(CO)C2)c(-c2ccc(Oc3ccccc3)cc2)n1 (configuration not stated)	-29.3	–
CC(C)c1ccc(NC(=O)C2CCN(c3nc(-c4ccc(C(C)C)cc4)no3)CC2)cc1	–	13 µM (active)
CCNC(=O)N1c2ccccc2Sc2ccccc21	-29	–
NC(=O)COC(=O)c1cc(S(=O)(=O)N2CCN(c3ccccc3)CC2)ccc1Cl	-7.08	–
CCn1c(C)c(C)c2cc(C(=O)N3CCN(c4cccc(C)c4C)CC3)ccc21	–	20.6 µM (active)

Compound	activity change, negative = growth inhibition [%]	Potency
O=C(COc1ccccc1)Nc1cc2c3c(c1)CC(=O)N3CCC2	-29.3	–
CCCC(=O)N1CCC1(C)C(=O)NS(=O)(=O)c1ccc(Cl)cc1 (configuration not stated)	-13	–
COc1cccc(CNC(=O)C2CCCN(S(=O)(=O)N3CC(C)CC(C)C3)C2)c1 (configuration not stated)	-22.7	–
CC1=C(C(N)=O)C(c2ccc(Br)cc2)n2ncnc2N1 (configuration not stated)	35.2	–
CCn1c2ccccc2c2cc(NC(=O)CNC)ccc21	1.65	–
CC(=O)N1CCN(C(=O)c2cc(-c3ccc(Cl)s3)nc3ccccc23)CC1	-7.3	–
COc1ccccc1N(C)S(=O)(=O)c1ccc(C(=O)N2CCC(C(N)=O)CC2)cc1	-21	–
C=C(Br)Cn1c(CCCC)nc2ccccc21	–	18.4 µM (active)
Oc1[nH]c2ccccc2c1N=Nc1c(F)c(F)c(F)c(F)c1F	–	8.2 µM (active)
O=C(c1csnn1)N1CCC2(CC1)CN(c1ncccn1)C2	0.98	–
COc1ccc(C(=O)N2CCC3(CCCN(C(c4ccccc4)c4ccccc4)C3)CC2)cc1	21	–
Cc1onc(-c2ccccc2)c1C(=O)N=C(N)c1ccc(Cl)cc1	0.615	–
CC1=NN(C(N)=S)C(=O)C1N=Nc1cc(Cl)ccc1Cl (configuration not stated)	-94.3	–
CCOc1ccc(C(=O)NC(=S)Nc2ccc(NC(=O)C(C)C)cc2)cc1[N+](=O)[O-]	-16.5	–
COc1ccc(CCNC(=S)N2CCN(S(=O)(=O)c3ccc(F)cc3)CC2)cc1	2.76	–
CCOC(=O)N1CCN(Cc2nc3ccc([N+](=O)[O-])cc3c(=O)n2-c2cccc(OC)c2)CC1	-29.6	–
CN(CC(=O)NCCc1ccc(S(N)(=O)=O)cc1)CC(=O)Nc1ccc(F)c(F)c1F	-2.55	–
CCc1cccc(C)c1N1C(=O)CN(Cc2ccccc2)C1=S	-2.8	–
Cc1sc2nc(COC(=O)C(NC(=O)c3ccc(Cl)cc3Cl)C(C)C)[nH]c(=O)c2c1C (configuration not stated)	-20.6	–
Cn1c(N)cc(=O)n(C)c1=S	-6.81	–
O=C(NCC(=O)N1CCN(c2ccccc2F)CC1)c1cccs1	4.7	–
O=C(CSc1ccccn1)N1CCN(S(=O)(=O)c2ccc(Cl)cc2)CC1	-6.31	–
COc1ccc(/C=C/C(=O)NC(=S)NN2CCCCC2c2cccnc2)cc1 (configuration not stated)	-1.05	–
O=C(NC1CCN(Cc2ccccc2)CC1)c1ccccc1F	-25.2	–
O=C(c1cc2cc(F)ccc2[nH]1)N1CCN(c2ccc(F)cc2)CC1	-15	–

Compound	activity change, negative = growth inhibition [%]	Potency
O=C(NCc1csc(-c2cccs2)n1)C1CC1	5.77	–
NC(c1csc(NC(=O)Nc2cccc(C(F)(F)F)c2)n1)C1CCCCC1 (configuration not stated)	–	20.6 µM (active)
CCOC(=O)C1CCN(c2ccc(C(=O)O)cc2[N+](=O)[O-])CC1	6.98	–
CCN(C(=O)CSc1nnnn1-c1ccc(OC)cc1)C1CCS(=O)(=O)C1 (configuration not stated)	4.62	–
COC(=O)C1=C(C)NC(=O)CC1c1ccccc1OC (configuration not stated)	2.8	–
O=C1c2ccccc2C(=O)N1CCC(O)C[N+](=O)[O-] (configuration not stated)	-25.6	–
Cn1cc(/C=C/c2nc3ccccc3c(=O)n2-c2cccc([N+](=O)[O-])c2)c2ccccc21	-9.1	–
O=C(c1cc(C(F)(F)F)cc(C(F)(F)F)c1)N1CCC[C@@]2(CCN(c3ccccn3)C2)C1	–	16.4 µM (active)
O=C(COC(=O)CNC(=O)C1CCCCC1)NCc1ccccc1	15.2	–
CCC(c1nnnn1Cc1ccco1)N(CCc1ccccc1)Cc1cc2ccc(OC)cc2[nH]c1=O (configuration not stated)	–	23.1 µM (active)
Cc1cccc2[nH]c(CN(C)C(=O)C3CCC(=O)N(CCc4ccccc4)C3)nc12 (configuration not stated)	-9.24	–
O=C(CN1C(=O)/C(=C\c2ccc(C(F)(F)F)cc2)Sc2ccccc21)NCc1ccco1	–	18.4 µM (active)
CC1C(=O)Nc2ccc(S(=O)(=O)N3CCN(c4ccccc4F)CC3)cc2NC1=O (configuration not stated)	–	9.2 µM (active)
O=C(c1cn(CC2CCCN(Cc3cc4ccccc4s3)C2)nn1)N1CCCC1 (configuration not stated)	11.8	–
COc1ccc(S(=O)(=O)NC(=O)C2(C)CCN2C(=O)c2ccccc2CCc2ccccc2)cc1 (configuration not stated)	3.04	–
O=C(c1ccc(F)cc1)N1CCC(C(=O)N2CCN(S(=O)(=O)c3ccccc3Br)CC2)CC1	-22.5	–
COc1cc2ccccc2cc1C(=O)Nc1ccc(NC(=O)c2cccs2)cc1	–	20.6 µM (active)
C=CCn1c(C23CC4CC(CC(C4)C2)C3)n[nH]c1=S	-28.3	–
CC(=O)Nc1ccc(S(=O)(=O)N2CCC(C(=O)N[C@@H](Cc3ccccc3)C(=O)O)CC2)cc1	-13.1	–
Cc1ccc2sc(NNC(=O)c3ccc4c(c3)OCCO4)nc2c1C	-14.2	–
CN(C)S(=O)(=O)c1cccc(C(=O)Nc2cccnc2)c1	5.91	–
CCc1c(C)nc2c(-c3ccccc3)c(C)nn2c1Nc1ccc(NC(C)=O)cc1	-8.91	–
